Test results from PubChem BioAssay (NCATS).
Results filed as inconclusive are left out. The source made the active and inactive calls. Unless noted, calls come from the whole dose curve; as a rule, active = well fitted curve in the direction sought with a large enough effect; inconclusive = small, poorly fitted or top-dose-only effect, or another doubt; inactive = no such curve, though single readings can be large; an effect the other way counts as inactive or inconclusive.

Key:
[1] = target: Ubiquitin carboxyl-terminal hydrolase 2 (Homo sapiens) (UniProt O75604); test: qHTS Validation Assay for Inhibitors of Ubiquitin-specific Protease USP2a Using CHOP2 as the Reporter (AID 463106)
Method in brief: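 Readout was coupled fluorescence (Ex 485/Em 531 nm), read 60 min after adding 25 nM final Ub-CHOP2 and 25 nM reporter substrate. Beforehand, 10 nM final USP2 core had 30 min at RT with compound in pH 8.0 buffer. Curves were fitted after normalization to NEM and flagged for artifacts using time-zero reads.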

[2] = target: DNA polymerase III PolC-type (Bacillus subtilis (strain 168)) (UniProt P13267); test: qHTS Validation Assay for the Inhibitors of DNA Replication in Gram-Positive Bacteria (AID 485295);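 note: reconstituted holoenzyme with PolC plus beta clamp SSB and primase; PicoGreen fluorescence of double-stranded DNA made on primed circular M13 template; series mostly up to about 57 µM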
Method in brief: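 Primed replication of single-stranded M13Gori by a four-protein B. subtilis holoenzyme is measured at room temperature. Double-stranded product is quantified by PicoGreen fluorescence after an EDTA stop; inhibition is scaled between DMSO and EDTA controls.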

[3] = target: Tumor susceptibility gene 101 protein (Homo sapiens) (UniProt Q99816); test: qHTS Validation Assay for Iinhibitors of HIV-1 Budding by Blocking the Interaction of PTAP/TSG101 (AID 485342; calls by dose curve)
Method in brief: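 Fluorescence anisotropy measured PTAP-Tsg101 interaction. Final concentrations were 10 uM protein domain and 50 nM labeled peptide, equilibrated 20 min at room temperature.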

[4] = qHTS Validation Assay to Find Inhibitors of Chronic Active B-Cell Receptor Signaling (AID 485345; active = well fitted curve in the direction sought with a large enough effect in the main read-out, with a control signal flat, not every such curve was filed as active)
Method in brief: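 Read-out: ratio of filter-corrected green (IkappaBalpha fusion) to red (native) luciferase signal in doxycycline-induced TMD8 cells after 4 h at 37C. Titration spanned 46 uM–3 nM; Data were normalised to basal cells and 10 uM MG-132 wells.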

[5] = target: Beta-2 adrenergic receptor (Homo sapiens) (UniProt P07550); test: qHTS validation assay of beta-arrestin-biased ligands of beta2-adrenergic receptor (AID 485366)
Method in brief: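 Agonism was measured as beta-arrestin recruitment to recombinant beta2-AR, releasing tTA to drive luciferase. Cells were exposed for 18 hr at 37 degrees C to a series up to 46 microM. %Activity from corrected luminescence gave concentration-response curves.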

[6] = target: ATP-dependent 6-phosphofructokinase (Trypanosoma brucei brucei) (UniProt O15648); test: qHTS Validation Assay to Find Inhibitors of T. brucei phosphofructokinase (AID 485368); conditions: outcome: dose series up to 57.5 µM
Method in brief: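 ADP-Glo luminescence, two-step: residual ATP depleted, then ADP converted to ATP for luciferase. Enzyme 1.25 nM, F6P 0.5 mM, ATP 0.1 mM, pH 8.0 TEA buffer, 45 min RT. Curves fitted and classed by quality and efficacy.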

[7] = Quantitative high throughput screen for delayed death inhibitors of the malarial parasite plastid, 96 hour incubation (AID 488745);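 note: luciferase-expressing P. falciparum in erythrocytes at 2% hematocrit and 0.1% parasitemia; series mostly up to about 29 µM; nearly all actives have a fitted effect of over 70% in size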
Method in brief: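 Luciferase-expressing P. falciparum, infected RBCs 2% Hct/0.1% parasitemia (final); 96 h cpd exposure, 37 C, 5% CO2; RPMI 1640 + 0.5% Albumax, bicarbonate, gentamycin. Readout: luminescence loss = growth inhibition.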

[8] = Quantitative high throughput screen for delayed death inhibitors of the malarial parasite plastid, 48 hour incubation (AID 488752); note: nearly all actives have a fitted effect of over 65% in size
Method in brief: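 Luciferase-expressing P. falciparum in RBCs, 2% Hct, 0.1% parasitemia final; RPMI 1640 + 0.5% Albumax; 48 h, 37 C, 5% CO2; luminescence readout, signal drop = growth inhibition.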

[9] = target: Thioredoxin reductase 1, cytoplasmic (Rattus norvegicus) (UniProt O89049); test: qHTS Assay for Substrates of Mammalian Selenoprotein Thioredoxin Reductase 1 (TrxR1) (AID 488772);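 note: series mostly up to about 57 µM; a drop in NADPH fluorescence below the no-compound background marks a TrxR1 substrate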
Method in brief: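 In this dual-purpose format, potential substrates are identified from the first fluorescence read after selenite addition, not from the 8-minute delta. Rat enzyme is preincubated with NADPH and then with compound at ~22 deg C.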

[10] = target: Thioredoxin reductase 1, cytoplasmic (Rattus norvegicus) (UniProt O89049); test: qHTS Assay for Inhibitors of Mammalian Selenoprotein Thioredoxin Reductase 1 (TrxR1) (AID 488773); conditions: Potency: inhibition;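 note: drop in NADPH fluorescence over an 8 min run after selenite addition; series mostly up to about 57 µM; nearly all actives have a fitted effect of over 40% in size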
Method in brief: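 Inhibition is scored from the loss of NADPH fluorescence between first and last reads of an 8-min kinetic run. Selenite (400 uM) was the substrate, added after 15 min compound preincubation at room temperature.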

[11] = target: Flap endonuclease 1 (Homo sapiens) (UniProt P39748); test: qHTS Validation Assay for the Inhibitors of Human Flap endonuclease 1 (FEN1) (AID 488816)
Method in brief: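 qHTS format: compounds and 10 nM FEN1 incubated 15 min at room temperature before adding 50 nM substrate. Cleavage followed by reads at 0 and 15 min; normalized data fitted to a four-parameter Hill curve.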

[12] = target: M-phase phosphoprotein 8 (Homo sapiens) (UniProt Q99549); test: qHTS Validation Assay for Inhibitors for MPP8 Chromodomain Interactions with Methylated Histone Tails (AID 488949);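 note: AlphaScreen signal from MPP8 chromodomain bound to biotinylated H3K9me3 peptide; top concentration of the series differs between compounds; nearly all actives have a fitted effect of over 55% in size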
Method in brief: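 Disruption of the preformed MPP8–trimethyl-H3K9 peptide complex (both 50 nM, 30 min, RT) is measured after 30 min compound exposure, using AlphaScreen proximity beads; aurintricarboxylic acid titration serves as plate control.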

[13] = target: Chromobox protein homolog 1 (Homo sapiens) (UniProt P83916); test: qHTS Validation Assay for Inhibitors of HP1-beta Chromodomain Interactions with Methylated Histone Tails (AID 488953);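 note: loss of AlphaScreen luminescence from HP1-beta binding biotinylated H3K9me3 peptide; series mostly up to about 110 µM; nearly all actives have a fitted effect of over 50% in size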
Method in brief: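 AlphaScreen proximity readout: streptavidin donor and Ni-chelate acceptor beads, 10 ug/mL final, 30 min dark, RT. Complex of 50 nM HP1-beta and 50 nM b-H3(1-18)K9me3 formed 30 min, then compound-treated 30 min; PBS pH 7.4/0.01% Tween-20.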

[14] = target: Methanococcus maripaludis chaperonin (MmCpn) (UniProt Q6LX38); test: High-Throughput Screening for Modulators of Cytosolic Chaperonin Activity: MmCpn Primary Screen (AID 488978);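 note: 50 nM MmCpn enzyme hydrolysing 30 µM ATP at 37 °C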
Method in brief: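 Measures ATPase turnover of the M. maripaludis chaperonin (50 nM final) against 30 uM ATP over 10 min at 37C, with compound added 5 min beforehand at room temperature. ADP is quantified by HTRF immunodetection.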

[15] = target: Transient receptor potential cation channel subfamily V member 1 (Homo sapiens) (UniProt Q8NER1); test: HTS Assay for Compounds that Act as Enhancers of the Vanilloid Receptor 1 (AID 488979)
Method in brief: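 Calcium influx kinetics via Fluo-8 (480/520 nm) in TRPV1-expressing cells, 2000/well cultured overnight at 35.5C. Compound-alone read 3 min (agonist phase), followed by EC20 capsaicin challenge for 2 min (enhancer phase).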

[16] = target: Thyrotropin receptor (Homo sapiens) (UniProt P16473); test: qHTS Assay for Antagonists of the Thyroid Stimulating Hormone Receptor (AID 488980); note: series mostly up to about 58 µM
Method in brief: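 Cells expressing human TSHR (HEK293) are dispensed in HBSS/HEPES containing 70 uM RO 20-1724, compound is added, then TSH at EC80 (4 nM final). Antibody in lysis buffer follows, 30 minutes at room temperature before HTRF detection.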

[17] = target: D(1A) dopamine receptor (Homo sapiens) (UniProt P21728); test: HTS Assay for Allosteric Agonists of the Human D1 Dopamine Receptor: Primary Screen for Agonists (AID 488981)
Method in brief: (§1)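 Calcium flux in an inducible, force-coupled HEK293 Trex D1 line (overnight at 30 C): agonist mode is the 180 s kinetic read after compound; potentiator mode is the following 180 s read after dopamine at EC20.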

[18] = target: D(1A) dopamine receptor (Homo sapiens) (UniProt P21728); test: HTS Assay for Allosteric Agonists of the Human D1 Dopamine Receptor: Primary Screen for Potentiators (AID 488982)
Method in brief: as §1

[19] = target: D(1A) dopamine receptor (Homo sapiens) (UniProt P21728); test: HTS Assay for Allosteric Agonists of the Human D1 Dopamine Receptor: Primary Screen for Antagonists (AID 488983);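 note: calcium flux response to an EC80 dopamine challenge measured with no-wash dye; nearly all actives have a fitted effect of over 65% in size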
Method in brief: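 Calcium flux readout, no-wash dye, inducible HEK293 T-REx D1 line (force-coupled). Compound added after 10 s baseline, 180 s kinetic read; then dopamine at EC80, further 180 s read.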

[20] = target: ATP-dependent 6-phosphofructokinase (Trypanosoma brucei brucei) (UniProt O15648); test: qHTS Assay to Find Inhibitors of T. brucei phosphofructokinase: hit validation (AID 492961);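 note: luminescence reports ADP formed as PFK phosphorylates fructose-6-phosphate with ATP; series mostly up to about 51 µM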
Method in brief: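 ADP-Glo luminescence read-out of ADP formed by 1.25 nM PFK from 0.1 mM ATP and 0.5 mM F6P (TEA pH 8.0, 45 min, RT). Compounds titrated; activity normalized to no-enzyme and full-enzyme controls.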

Measured: Potency

Thioredoxin reductase 1, cytoplasmic (Rattus norvegicus), sequence (O89049 whole entry, looked up): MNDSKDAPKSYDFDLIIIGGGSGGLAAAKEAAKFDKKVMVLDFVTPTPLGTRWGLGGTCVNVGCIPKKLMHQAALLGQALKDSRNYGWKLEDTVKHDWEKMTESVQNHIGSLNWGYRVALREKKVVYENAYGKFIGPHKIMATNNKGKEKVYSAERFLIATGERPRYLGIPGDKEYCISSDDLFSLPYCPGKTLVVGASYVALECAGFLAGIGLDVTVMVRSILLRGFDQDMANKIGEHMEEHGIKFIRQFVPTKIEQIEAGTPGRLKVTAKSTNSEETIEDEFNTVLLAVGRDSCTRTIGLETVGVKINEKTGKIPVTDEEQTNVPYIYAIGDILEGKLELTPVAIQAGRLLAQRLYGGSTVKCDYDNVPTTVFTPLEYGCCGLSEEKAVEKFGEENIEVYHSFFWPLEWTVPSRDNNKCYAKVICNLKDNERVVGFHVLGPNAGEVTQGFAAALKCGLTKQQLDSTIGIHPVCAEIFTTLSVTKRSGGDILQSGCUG
DNA polymerase III PolC-type (Bacillus subtilis (strain 168)), sequence (P13267 whole entry, looked up): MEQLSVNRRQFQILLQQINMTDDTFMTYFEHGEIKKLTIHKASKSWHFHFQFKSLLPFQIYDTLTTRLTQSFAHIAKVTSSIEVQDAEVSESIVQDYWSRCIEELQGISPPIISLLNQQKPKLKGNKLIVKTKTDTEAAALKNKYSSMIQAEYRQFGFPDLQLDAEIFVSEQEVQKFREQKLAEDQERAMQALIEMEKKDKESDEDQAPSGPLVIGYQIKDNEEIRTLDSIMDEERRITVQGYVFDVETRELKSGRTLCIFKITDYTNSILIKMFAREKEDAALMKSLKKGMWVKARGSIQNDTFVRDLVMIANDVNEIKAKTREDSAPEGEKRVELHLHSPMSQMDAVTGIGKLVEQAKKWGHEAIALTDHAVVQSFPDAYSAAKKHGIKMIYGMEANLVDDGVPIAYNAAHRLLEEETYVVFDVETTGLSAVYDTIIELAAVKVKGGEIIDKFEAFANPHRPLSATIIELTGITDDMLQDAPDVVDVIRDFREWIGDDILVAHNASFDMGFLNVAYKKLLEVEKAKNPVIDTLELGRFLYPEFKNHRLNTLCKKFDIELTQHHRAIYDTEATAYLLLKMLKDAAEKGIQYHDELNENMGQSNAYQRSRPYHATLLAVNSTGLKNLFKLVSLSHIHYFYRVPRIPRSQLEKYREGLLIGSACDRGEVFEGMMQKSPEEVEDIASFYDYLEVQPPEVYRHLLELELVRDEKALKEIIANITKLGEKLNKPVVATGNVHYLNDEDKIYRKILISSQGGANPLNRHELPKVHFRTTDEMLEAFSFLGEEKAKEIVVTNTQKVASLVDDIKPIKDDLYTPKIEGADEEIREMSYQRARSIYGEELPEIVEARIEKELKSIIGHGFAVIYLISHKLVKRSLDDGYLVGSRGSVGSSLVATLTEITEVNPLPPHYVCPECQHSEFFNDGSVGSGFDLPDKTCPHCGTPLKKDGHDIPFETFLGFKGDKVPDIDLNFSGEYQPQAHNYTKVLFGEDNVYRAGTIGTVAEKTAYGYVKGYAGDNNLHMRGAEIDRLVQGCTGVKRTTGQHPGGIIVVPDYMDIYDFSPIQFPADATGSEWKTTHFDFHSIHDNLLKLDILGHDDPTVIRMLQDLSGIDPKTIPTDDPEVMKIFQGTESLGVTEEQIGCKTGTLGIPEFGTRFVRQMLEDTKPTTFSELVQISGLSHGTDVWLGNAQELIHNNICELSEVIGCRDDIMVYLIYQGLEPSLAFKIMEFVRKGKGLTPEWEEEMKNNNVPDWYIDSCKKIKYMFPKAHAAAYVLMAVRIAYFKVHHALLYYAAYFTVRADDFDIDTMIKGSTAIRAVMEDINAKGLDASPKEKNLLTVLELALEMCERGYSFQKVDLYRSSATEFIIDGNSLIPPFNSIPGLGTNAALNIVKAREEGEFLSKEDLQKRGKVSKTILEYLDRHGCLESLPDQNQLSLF
Beta-2 adrenergic receptor (Homo sapiens), sequence (P07550 whole entry, looked up): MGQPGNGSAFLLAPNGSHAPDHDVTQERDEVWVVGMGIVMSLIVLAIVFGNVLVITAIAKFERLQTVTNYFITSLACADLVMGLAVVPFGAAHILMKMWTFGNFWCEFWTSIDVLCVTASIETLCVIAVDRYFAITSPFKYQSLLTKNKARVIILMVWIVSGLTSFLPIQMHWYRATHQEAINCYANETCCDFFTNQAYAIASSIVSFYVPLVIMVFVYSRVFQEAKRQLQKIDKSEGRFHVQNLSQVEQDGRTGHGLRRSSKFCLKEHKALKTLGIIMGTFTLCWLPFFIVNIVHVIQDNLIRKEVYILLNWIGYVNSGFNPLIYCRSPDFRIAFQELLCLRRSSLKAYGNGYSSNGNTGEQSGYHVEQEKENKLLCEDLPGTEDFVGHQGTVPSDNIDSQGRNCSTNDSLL
Methanococcus maripaludis chaperonin (MmCpn), sequence (Q6LX38 1-543): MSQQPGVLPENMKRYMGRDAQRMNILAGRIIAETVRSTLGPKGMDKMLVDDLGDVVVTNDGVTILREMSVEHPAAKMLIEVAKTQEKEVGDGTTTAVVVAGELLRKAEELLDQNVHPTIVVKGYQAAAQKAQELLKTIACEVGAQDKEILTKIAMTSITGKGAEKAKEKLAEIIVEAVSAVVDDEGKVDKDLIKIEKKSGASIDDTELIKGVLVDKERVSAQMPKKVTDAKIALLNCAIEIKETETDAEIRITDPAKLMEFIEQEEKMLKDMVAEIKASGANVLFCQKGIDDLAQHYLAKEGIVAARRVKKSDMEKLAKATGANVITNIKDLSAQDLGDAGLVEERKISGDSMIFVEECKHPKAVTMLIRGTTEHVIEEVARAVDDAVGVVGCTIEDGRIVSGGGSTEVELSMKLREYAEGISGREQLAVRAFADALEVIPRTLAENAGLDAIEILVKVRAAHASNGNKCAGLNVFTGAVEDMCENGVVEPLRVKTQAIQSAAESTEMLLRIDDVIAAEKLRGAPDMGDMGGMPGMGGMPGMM
Thyrotropin receptor (Homo sapiens), sequence (P16473 whole entry, looked up): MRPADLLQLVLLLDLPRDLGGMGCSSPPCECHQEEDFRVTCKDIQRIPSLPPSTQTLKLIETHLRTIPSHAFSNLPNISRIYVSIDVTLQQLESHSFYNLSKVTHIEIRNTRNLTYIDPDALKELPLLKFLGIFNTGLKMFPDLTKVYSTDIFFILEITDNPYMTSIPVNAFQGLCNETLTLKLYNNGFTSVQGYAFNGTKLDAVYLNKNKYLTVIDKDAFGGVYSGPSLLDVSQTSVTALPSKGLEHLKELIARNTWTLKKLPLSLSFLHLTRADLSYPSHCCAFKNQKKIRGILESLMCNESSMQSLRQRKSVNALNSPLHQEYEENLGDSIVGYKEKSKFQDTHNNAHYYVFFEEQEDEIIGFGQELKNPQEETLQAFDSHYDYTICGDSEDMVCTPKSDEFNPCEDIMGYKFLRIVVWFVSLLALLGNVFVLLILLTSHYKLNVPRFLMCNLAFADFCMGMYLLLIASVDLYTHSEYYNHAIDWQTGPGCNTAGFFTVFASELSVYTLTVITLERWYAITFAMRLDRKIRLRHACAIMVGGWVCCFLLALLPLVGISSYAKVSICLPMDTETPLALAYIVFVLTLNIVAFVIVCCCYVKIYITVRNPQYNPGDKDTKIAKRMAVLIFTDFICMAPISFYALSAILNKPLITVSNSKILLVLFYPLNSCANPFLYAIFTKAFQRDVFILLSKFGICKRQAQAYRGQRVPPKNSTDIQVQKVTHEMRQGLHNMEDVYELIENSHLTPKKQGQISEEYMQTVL
D(1A) dopamine receptor (Homo sapiens), sequence (P21728 whole entry, looked up): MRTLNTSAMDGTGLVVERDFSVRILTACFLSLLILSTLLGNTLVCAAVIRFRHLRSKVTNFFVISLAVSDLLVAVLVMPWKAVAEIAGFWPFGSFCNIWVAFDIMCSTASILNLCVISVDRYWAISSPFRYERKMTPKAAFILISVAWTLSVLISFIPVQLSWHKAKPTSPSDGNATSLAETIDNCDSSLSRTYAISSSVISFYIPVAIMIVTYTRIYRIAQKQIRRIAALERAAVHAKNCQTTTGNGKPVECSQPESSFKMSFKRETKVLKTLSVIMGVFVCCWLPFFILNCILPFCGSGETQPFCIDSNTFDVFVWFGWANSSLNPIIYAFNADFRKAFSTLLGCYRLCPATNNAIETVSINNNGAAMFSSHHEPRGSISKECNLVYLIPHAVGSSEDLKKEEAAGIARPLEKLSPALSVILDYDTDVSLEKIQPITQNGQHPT
M-phase phosphoprotein 8 (Homo sapiens), sequence (Q99549 whole entry, looked up): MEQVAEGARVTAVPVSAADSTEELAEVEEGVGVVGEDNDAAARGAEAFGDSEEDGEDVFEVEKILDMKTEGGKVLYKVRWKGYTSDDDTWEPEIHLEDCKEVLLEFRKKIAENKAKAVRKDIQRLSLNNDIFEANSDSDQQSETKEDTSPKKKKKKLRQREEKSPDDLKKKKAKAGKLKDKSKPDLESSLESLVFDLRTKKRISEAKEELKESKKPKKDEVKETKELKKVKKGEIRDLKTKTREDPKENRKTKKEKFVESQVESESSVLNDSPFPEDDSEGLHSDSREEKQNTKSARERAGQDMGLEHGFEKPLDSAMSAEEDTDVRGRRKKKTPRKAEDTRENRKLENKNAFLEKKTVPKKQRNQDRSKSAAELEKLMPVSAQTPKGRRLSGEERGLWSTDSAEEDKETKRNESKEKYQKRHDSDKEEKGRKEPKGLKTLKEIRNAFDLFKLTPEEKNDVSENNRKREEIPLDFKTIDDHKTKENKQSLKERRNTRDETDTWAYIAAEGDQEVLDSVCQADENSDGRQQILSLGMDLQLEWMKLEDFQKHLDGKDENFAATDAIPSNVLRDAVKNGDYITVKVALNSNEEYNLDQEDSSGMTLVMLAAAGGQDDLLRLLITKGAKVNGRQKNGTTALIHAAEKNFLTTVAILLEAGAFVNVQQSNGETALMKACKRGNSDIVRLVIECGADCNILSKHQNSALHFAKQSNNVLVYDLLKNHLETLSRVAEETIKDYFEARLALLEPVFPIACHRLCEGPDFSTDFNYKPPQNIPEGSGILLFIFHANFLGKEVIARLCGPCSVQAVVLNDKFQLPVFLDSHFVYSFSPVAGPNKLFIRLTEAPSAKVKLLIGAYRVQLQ

Clc1cccc(Cl)c1NC1=NCCN1
inactive: [1] | [2] | [3] | [4] | [5] | [6] | [7] | [8] | [9] | [10] | [11] | [12] | [13] | [14] | [15] | [16] | [17] | [18] | [19]

CCn1cc(C(=O)O)c(=O)c2cc(F)c(N3CCNC(C)C3)c(F)c21 (configuration not stated)
inactive: [1] | [2] | [3] | [4] | [5] | [6] | [8] | [9] | [10] | [11] | [12] | [13] | [14] | [15] | [16] | [17] | [18] | [19]

CCCCNc1cc(C(=O)O)cc(S(N)(=O)=O)c1Oc1ccccc1
inactive: [1] | [2] | [3] | [4] | [5] | [7] | [8] | [9] | [10] | [11] | [12] | [13] | [14] | [15] | [16] | [17] | [18] | [19] | [20]

c1ccc([C@H]2CN3CCSC3=N2)cc1
inactive: [1] | [2] | [3] | [4] | [5] | [7] | [8] | [9] | [10] | [11] | [12] | [13] | [14] | [15] | [16] | [17] | [18] | [19]

OC(CCN1CCCCC1)(c1ccccc1)C1CC2C=CC1C2 (configuration not stated)
inactive: [1] | [2] | [3] | [4] | [5] | [6] | [9] | [10] | [11] | [12] | [13] | [14] | [17] | [18] | [19]

Cc1ccccc1C(OCCN(C)C)c1ccccc1 (configuration not stated)
inactive: [1] | [2] | [3] | [4] | [5] | [6] | [7] | [8] | [9] | [10] | [11] | [12] | [13] | [14] | [15] | [16] | [17] | [18] | [19] | [20]

Cc1[nH]c(=O)c(C#N)cc1-c1ccc2nccn2c1
inactive: [1] | [2] | [3] | [4] | [5] | [7] | [8] | [9] | [10] | [11] | [12] | [13] | [14] | [15] | [16] | [17] | [19] | [20]
